This note sets out measurements from PubChem BioAssay (EPA / NIEHS).

A short description of experiment [1]: ATG_TAL_CIS: Attagene CIS-FACTORIAL HepG2 Assay for human TAL Basal Promoter (AID 2282966).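 Note: background control endpoint measuring basal TAL promoter reporter mRNA not a specific factor.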 Particulars: HepG2 Attagene cis-factorial TAL promoter reporter; actives raise or lower the signal. The gist of the method: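 HepG2 cells were transiently transfected with promoter-driven multiplexed reporter units and dosed for 24 h. Reporter mRNA was measured by RT-PCR with capillary electrophoresis fluorescence; bidirectional fits used DMSO as baseline, serving as a background control.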

A short description of experiment [2]: ATG_TGFb_CIS: Attagene CIS-FACTORIAL HepG2 Assay for human Transforming Growth Factor (TGF) (AID 2282967). Particulars: HepG2 Attagene CIS TGFb reporter, mRNA transcription; actives raise or lower the signal. The gist of the method:
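Liver HepG2 line, cis-factorial reporter panel, 24 h dosing. Quantitation: RT-PCR products labeled with 6-FAM, cut with HpaI, resolved by capillary electrophoresis; DMSO-referenced bidirectional analysis.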

Experiment [3] can be described thus: ATG_VDRE_CIS: Attagene CIS-FACTORIAL HepG2 Assay for human Vitamin D Receptor Element (VDRE) (AID 2282968). Conditions: HepG2 VDRE cis-reporter transcription, actives raise or lower the signal. The procedure, abridged: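 Transiently transfected HepG2 cells carrying cis-regulated reporter transcription units were exposed for 24 h. Reporter mRNA was measured by RT-PCR with fluorescent labelling and capillary electrophoresis, and fitted in both directions against DMSO.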

For experiment [4], the target named is Steroid hormone receptor ERR1 (Homo sapiens) (UniProt P11474). Put plainly: ATG_ERRa_TRANS: Attagene TRANS-FACTORIAL HepG2 Assay for human Estrogen-Related Receptor alpha (ERRa) (AID 2282971; active = hit-call score of the fitted dose curve at least 0.9, where 1 is the maximum). Particulars: HepG2 Attagene TRANS reporter, ERRa transactivation. The gist of the method: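 HepG2 cells transiently transfected with multiplexed GAL4-UAS reporter units reading chimeric ERRa-Gal4 activity; 24 h compound exposure. Reporter mRNA measured by RT-PCR, 6-FAM labelling, HpaI digest and capillary electrophoresis; gain of signal fitted versus DMSO baseline.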

For experiment [5], the target named is X-box-binding protein 1 (Homo sapiens) (UniProt P17861). Description: ATG_Xbp1_CIS: Attagene CIS-FACTORIAL HepG2 Assay for human X-box Binding Protein 1 (XBP1) (AID 2282972). Conditions: HepG2 XBP1 cis-element reporter, Attagene multiplex; actives raise or lower the signal. The procedure, abridged:
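HepG2, transient MRTU transfection (cis-promoter driven), 24 h compound exposure. Total RNA → oligo(dT) RT → PCR → 6-FAM labeling → HpaI cut → CE. Bidirectional fit vs DMSO.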

The nature of experiment [6]: ATG_M_19_TRANS: Attagene TRANS-FACTORIAL HepG2 Assay for M19 Transcription Factor (Internal Marker) (AID 2282974; active = hit-call score of the fitted dose curve at least 0.9, where 1 is the maximum). Conditions: HepG2 Attagene TRANS-FACTORIAL M19 internal marker reporter. The gist of the method:
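Using RT-PCR and capillary electrophoresis, reporter mRNA from transiently transfected human HepG2 cells was quantified following 24 h exposure; activity was fitted in the positive direction against DMSO.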

Experiment [7] is described as follows: ATG_GAL4_TRANS: Attagene TRANS-FACTORIAL HepG2 Assay for GAL4 (Internal Marker) (AID 2282976; active = hit-call score of the fitted dose curve at least 0.9, where 1 is the maximum). Conditions: HepG2 Attagene TRANS GAL4 internal marker reporter. The procedure, abridged: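 HepG2 cells transiently transfected with multiplexed GAL4-UAS reporter constructs were dosed for 24 h. Reporter mRNA was measured by RT-PCR, 6-FAM primer extension, HpaI digestion and capillary electrophoresis, and gain of signal was fitted relative to DMSO.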

The target in experiment [8] is Estrogen-related receptor gamma (Homo sapiens) (UniProt P62508). Put plainly: ATG_ERRg_TRANS: Attagene TRANS-FACTORIAL HepG2 Assay for human Estrogen-Related Receptor gamma (ERRg) (AID 2282977; active = hit-call score of the fitted dose curve at least 0.9, where 1 is the maximum;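 note: hits increase reporter signal over DMSO so potencies reflect activators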). Particulars: HepG2 Attagene TRANS reporter, ERRg transactivation. The gist of the method:
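HepG2 cells transiently transfected with multiplexed GAL4-UAS reporter units driven by chimeric NR-Gal4 proteins; 24 h exposure. Reporter mRNA quantified by RT-PCR, fluorescent labelling, HpaI digestion and capillary electrophoresis; gain of signal vs DMSO.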

Experiment [9] deals with Estrogen receptor (Homo sapiens) (UniProt P03372). Description: ATG_ERa_TRANS: Attagene TRANS-FACTORIAL HepG2 Assay for human Estrogen Receptor alpha (ERa) (AID 2282970; active = hit-call score of the fitted dose curve at least 0.9, where 1 is the maximum). Conditions: HepG2 Attagene TRANS ERa GAL4 reporter, mRNA. The procedure, abridged:
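HepG2 cells transiently transfected with multiplexed GAL4-UAS reporter units; ERa activity read via exogenous chimeric NR-Gal4 protein. After 24 hour compound exposure, reporter mRNA measured by RT-PCR with 6-FAM labelling and capillary electrophoresis; gain-of-signal fitted relative to DMSO.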

Experiment [10] concerns the target Nuclear receptor subfamily 1 group I member 3 (Homo sapiens) (UniProt Q14994). Description: ATG_CAR_TRANS: Attagene TRANS-FACTORIAL HepG2 Assay for human Constitutive Androstane Receptor (CAR) (AID 2282969; active = hit-call score of the fitted dose curve at least 0.9, where 1 is the maximum;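 note: activators raise reporter mRNA above DMSO so AC50 marks induction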). Particulars: HepG2 Attagene TRANS-FACTORIAL CAR reporter. The procedure, abridged: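 HepG2 cells transiently transfected with GAL4-UAS reporter units; TRANS format reads activity of exogenous chimeric NR-Gal4 protein. After 24 h dosing, reporter mRNA quantified by RT-PCR, 6-FAM labelling and capillary electrophoresis; gain of signal fitted against DMSO.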

Records with an inconclusive call do not appear. The source made the active and inactive calls. Rule for the calls, unless noted: active = hit-call score of the fitted dose curve at least 0.9, where 1 is the maximum; inactive = score below 0.9.

Chain of X-box-binding protein 1 (Homo sapiens) (P17861 whole entry, looked up): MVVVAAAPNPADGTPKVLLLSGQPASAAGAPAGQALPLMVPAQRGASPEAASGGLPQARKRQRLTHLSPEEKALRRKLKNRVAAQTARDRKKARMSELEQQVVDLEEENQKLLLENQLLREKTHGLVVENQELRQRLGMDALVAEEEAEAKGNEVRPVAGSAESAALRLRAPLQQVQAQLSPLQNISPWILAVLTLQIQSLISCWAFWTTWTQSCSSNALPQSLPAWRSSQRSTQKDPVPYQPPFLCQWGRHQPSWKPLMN
Chain of Estrogen-related receptor gamma (Homo sapiens) (P62508 whole entry, looked up, the tested form may be a part): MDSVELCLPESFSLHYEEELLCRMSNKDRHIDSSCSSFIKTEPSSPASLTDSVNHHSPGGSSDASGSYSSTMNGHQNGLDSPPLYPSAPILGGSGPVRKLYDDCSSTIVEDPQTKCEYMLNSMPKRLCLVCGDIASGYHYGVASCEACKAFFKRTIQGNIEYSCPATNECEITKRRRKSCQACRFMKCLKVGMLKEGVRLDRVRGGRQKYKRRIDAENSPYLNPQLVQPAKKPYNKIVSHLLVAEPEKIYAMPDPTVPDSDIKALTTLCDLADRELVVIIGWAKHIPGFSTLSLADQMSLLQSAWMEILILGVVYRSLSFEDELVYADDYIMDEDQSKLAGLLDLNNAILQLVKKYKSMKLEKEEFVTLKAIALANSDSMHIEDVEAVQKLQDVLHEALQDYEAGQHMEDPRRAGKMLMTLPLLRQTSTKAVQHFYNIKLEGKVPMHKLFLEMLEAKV
Chain of Steroid hormone receptor ERR1 (Homo sapiens) (P11474 whole entry, looked up, the tested form may be a part): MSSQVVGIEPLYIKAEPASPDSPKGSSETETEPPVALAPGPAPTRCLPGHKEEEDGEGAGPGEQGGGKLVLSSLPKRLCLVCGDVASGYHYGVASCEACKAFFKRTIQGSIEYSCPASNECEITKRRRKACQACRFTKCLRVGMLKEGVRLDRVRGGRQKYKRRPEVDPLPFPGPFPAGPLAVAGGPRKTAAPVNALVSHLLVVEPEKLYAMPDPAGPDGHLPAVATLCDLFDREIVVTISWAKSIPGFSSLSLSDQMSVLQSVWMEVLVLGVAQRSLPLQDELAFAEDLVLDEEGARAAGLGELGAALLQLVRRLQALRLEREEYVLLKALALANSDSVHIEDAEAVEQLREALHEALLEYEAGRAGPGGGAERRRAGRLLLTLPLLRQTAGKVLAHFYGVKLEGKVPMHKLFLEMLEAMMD
Chain of Estrogen receptor (Homo sapiens) (P03372 whole entry, looked up, the tested form may be a part): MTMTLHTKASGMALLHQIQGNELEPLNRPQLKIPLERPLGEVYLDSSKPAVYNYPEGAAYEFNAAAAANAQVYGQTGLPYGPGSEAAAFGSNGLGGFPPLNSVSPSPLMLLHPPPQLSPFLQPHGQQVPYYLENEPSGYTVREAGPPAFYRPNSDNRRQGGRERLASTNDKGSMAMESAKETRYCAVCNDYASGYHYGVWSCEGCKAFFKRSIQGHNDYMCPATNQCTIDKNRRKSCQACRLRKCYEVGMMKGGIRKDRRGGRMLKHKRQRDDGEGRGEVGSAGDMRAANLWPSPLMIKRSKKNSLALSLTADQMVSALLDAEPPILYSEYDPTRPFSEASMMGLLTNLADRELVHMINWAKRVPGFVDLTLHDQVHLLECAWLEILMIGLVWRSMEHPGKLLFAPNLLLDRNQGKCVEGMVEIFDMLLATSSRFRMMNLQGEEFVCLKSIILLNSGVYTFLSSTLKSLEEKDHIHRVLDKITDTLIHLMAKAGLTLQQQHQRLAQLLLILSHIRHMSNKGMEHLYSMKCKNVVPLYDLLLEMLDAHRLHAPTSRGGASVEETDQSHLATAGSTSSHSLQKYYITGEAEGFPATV
Chain of Nuclear receptor subfamily 1 group I member 3 (Homo sapiens) (Q14994 whole entry, looked up, the tested form may be a part): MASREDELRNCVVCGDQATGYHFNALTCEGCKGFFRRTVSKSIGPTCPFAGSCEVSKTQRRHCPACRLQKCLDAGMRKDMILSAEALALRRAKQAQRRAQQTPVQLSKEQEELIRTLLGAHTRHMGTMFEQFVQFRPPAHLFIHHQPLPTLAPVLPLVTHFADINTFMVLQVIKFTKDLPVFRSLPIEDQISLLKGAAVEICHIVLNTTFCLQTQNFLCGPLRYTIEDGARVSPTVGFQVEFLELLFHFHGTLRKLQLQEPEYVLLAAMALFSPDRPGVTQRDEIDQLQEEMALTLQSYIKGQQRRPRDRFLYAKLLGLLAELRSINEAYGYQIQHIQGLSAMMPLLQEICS

For the compound `ClC(Cl)c1ccccc1`, the outcome in experiment [1], in [2], in [3], in experiment [4], in [5] and in experiment [6] was inactive. Also, the compound was called inactive in experiment [7] and in experiment [8].
Consider `CCCCN(CCCC)SN(C)C(=O)Oc1cccc2c1OC(C)(C)C2`, for which the result in experiment [1], in [2], in experiment [3], in experiment [5], in experiment [6] and in experiment [7] was inactive. In experiment [9], the AC50 was 75.5 µM (active).
As for `CCC1(c2ccccc2)C(=O)N=C(O)NC1=O` (stereo unspecified), the outcome in experiment [1], in experiment [2], in [3], in experiment [5] and in experiment [7] was inactive.
For the compound `CCOS(=O)(=O)OCC`, the result in experiment [1], in [2], in [3] and in experiment [5] was inactive.
As for `O=C(O)CF`, the call in experiment [1], in experiment [2], in experiment [3], in experiment [5], in experiment [6] and in [7] was inactive.
Take `Cc1ccc(O)cc1C`: the result in experiment [1], in [2], in experiment [5], in experiment [6] and in experiment [7] was inactive. For the same compound, in [9], the AC50 was 72.4 µM (active).
Consider `CCCCCCCc1ccc(O)cc1`, for which the outcome in [1], in experiment [2], in [3], in experiment [5], in [6] and in experiment [7] was inactive.
In the case of `NNC(N)=S`, the result in [1], in experiment [2], in experiment [3], in experiment [5], in experiment [6] and in experiment [7] was inactive.
For the compound `C/C(=N\NC(=O)Nc1cc(F)cc(F)c1)c1ncccc1C(=O)O`, the result in experiment [1], in [2], in experiment [3], in experiment [9], in [5] and in [6] was inactive. The compound was called inactive in [7].
On to `CCOP(=O)(O)C(N)=O`, for which the compound was classed as inactive in [1], in [2], in experiment [3], in [9], in experiment [5] and in [6]. Besides, the outcome in [7] was inactive.
As for `FC(F)(F)c1ccc(Cl)cc1`, the outcome in experiment [1], in experiment [2], in experiment [3], in experiment [5] and in experiment [7] was inactive.
For the compound `COP(=O)(O)OC`, the outcome in experiment [1], in experiment [2], in experiment [10], in experiment [9], in experiment [5] and in [6] was inactive.
In the case of `Cn1[nH]nnc1=S`, the result in experiment [1], in experiment [2], in [3], in [5], in experiment [6] and in experiment [7] was inactive.
As to `COCCOCCO`, the call in experiment [1], in experiment [2], in experiment [3], in experiment [4], in experiment [5] and in [7] was inactive. In experiment [8], the compound was classed as inactive.
Consider `CCN(CC)c1ccccc1`, for which the outcome in experiment [1], in experiment [2], in experiment [3], in experiment [9], in experiment [5] and in [6] was inactive.
In the case of `Nc1ccc([N+](=O)[O-])cc1Cl`, the outcome in experiment [1], in [2], in experiment [3], in experiment [9], in [5] and in [6] was inactive. The compound was called inactive in experiment [7].
For `CCCCN(CCCC)N=O`, the result in [1], in [2], in [9], in experiment [5] and in experiment [7] was inactive.
For the compound `Oc1ccccc1Br`, the compound was called inactive in experiment [1], in [2], in experiment [3], in [5] and in experiment [7].
With `CN(C)C(=O)Cl`, the result in [1], in experiment [2], in [3], in experiment [4], in experiment [5] and in [8] was inactive.
Take `O=S1(=O)OCC2C(CO1)C1(Cl)C(Cl)=C(Cl)C2(Cl)C1(Cl)Cl` (stereo unspecified): the call in experiment [1], in experiment [2] and in experiment [9] was inactive. Also, the AC50 in experiment [5] was 167 µM (active).
As for `COP(N)(=S)OC`, the compound was classed as inactive in experiment [2], in [3], in [10], in [9], in experiment [4] and in experiment [5]. Moreover, the outcome in experiment [6] and in experiment [7] was inactive.
For `N#Cc1c(-c2ccc(Cl)cc2)[nH]c(C(F)(F)F)c1Br`, the compound was classed as inactive in [1], in experiment [2], in experiment [9], in experiment [5], in experiment [6] and in [7]. For the same compound, the compound was called inactive in experiment [8]. For the same compound, the AC50 in experiment [3] is 0.605 µM (active).
Consider `O=C(CBr)OCc1ccccc1`, for which the call in [1], in [2], in experiment [3], in [9], in experiment [5] and in experiment [6] was inactive. The compound was classed as inactive in experiment [7].
As for `CC(C)CBr`, the compound was classed as inactive in [1], in experiment [2], in experiment [3], in experiment [9], in experiment [5] and in experiment [7]. Further, the compound was classed as inactive in experiment [8].
Turning to `Cc1c([N+](=O)[O-])cc2c(c1[N+](=O)[O-])C(C)(C)CC2(C)C`, the result in experiment [2], in experiment [3], in experiment [9], in experiment [4], in experiment [5] and in experiment [7] was inactive.
Turning to `O=c1ssc(Cl)c1Cl`, the compound was classed as inactive in [2], in experiment [9] and in [8]. The AC50 in experiment [3] was 52.6 µM (active); in experiment [5] it was 45.8 µM (active).
`CC(C)Nc1ccc(Nc2ccccc2)cc1`: the call in [2], in [4], in [5], in experiment [6], in experiment [7] and in [8] was inactive. Also, the AC50 in experiment [3] is 3.68 µM (active); in experiment [9], 8.77 µM (active).
On to `CC(C)(C)c1ccccc1OP(=O)(Oc1ccccc1)Oc1ccccc1`, for which the call in [2], in experiment [3], in [4], in experiment [5], in experiment [6] and in experiment [7] was inactive. Besides, the compound was classed as inactive in [8]. For the same compound, the AC50 in experiment [9] was 5.03 µM (active).

A word on the AC50: it is the concentration at which the activity in the assay is half-maximal.
